# AmpC no deterg: blocks E. coli AmpC beta-lactamase in detergent-free assay; P00811; AmpC nitrocefin hydrolysis, absorbance 480 nm, 0.0001% Triton; Potency, µM (titrated, usually from 57.1 µM), usual class: inhibitors; hit rate 0.52% among 330,000; AID 485341; note: nearly all actives have a fitted effect of over 20% in size
# Target sequence (P00811 whole entry, looked up): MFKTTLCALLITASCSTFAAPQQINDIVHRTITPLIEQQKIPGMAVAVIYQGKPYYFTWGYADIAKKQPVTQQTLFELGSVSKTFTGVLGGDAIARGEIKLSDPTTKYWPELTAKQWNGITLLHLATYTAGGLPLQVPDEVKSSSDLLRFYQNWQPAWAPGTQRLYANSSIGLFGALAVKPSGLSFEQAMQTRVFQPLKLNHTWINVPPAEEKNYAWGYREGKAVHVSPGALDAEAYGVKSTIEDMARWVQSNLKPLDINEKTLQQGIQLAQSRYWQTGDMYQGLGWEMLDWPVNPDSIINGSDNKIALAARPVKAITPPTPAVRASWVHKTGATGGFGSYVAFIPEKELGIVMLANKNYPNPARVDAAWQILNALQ
#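 AmpC (5.3 nM in the dispensed reagent) in 20 mM phosphate pH 7.0 with 0.01% (detergent screen) or 0.0001% Triton X-100 was preincubated with compounds for 15 min at room temperature. Nitrocefin was then added from an 800 uM solution, and hydrolysis was followed at 480 nm.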
# SARS PLP yeast: inhibitors of SARS-CoV papain-like protease in yeast. Potency, µM (doses to about 32.9 µM), actives largely listed as activators. S. cerevisiae expressing SARS-CoV PLpro, growth rescue. AID 485353. hit rate 0.19% among 330,000; calls by dose curve; note: nearly all actives have a fitted effect of over 55% in size
# Pf growth 96h: P. falciparum growth inhibition at 96 hours; P. falciparum luciferase reporter growth, 96 h; Potency, µM (doses to about 28.7 µM), hits mostly inhibitors; hit rate 6.9% among 320,000
#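 Infected RBCs, 2% Hct / 0.05% parasitemia final; luciferase-reporter P. falciparum; cpd 96 h, 37 C, 5% CO2; luciferase detection reagent; luminescence.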
# Sm TGR inh: inhibitors of Schistosoma mansoni thioredoxin glutathione reductase. AID 485364. Q962Y6. purified TGR, DTNB reduction, TNB absorbance 405 nm. hit rate 3% among 360,000. Potency, µM (highest dose often 114 µM), most hits filed as inhibitors; note: nearly all actives have a fitted effect of over 60% in size
#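 TGR 20 nM + NADPH 100 uM (dispensed conc.), cpd preinc 15 min RT; start with NADPH (500 uM addition) then DTNB (15 mM addition). Kinetic TNB absorbance, 405 nm filter. Four-parameter Hill fit across titration.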
# Pf growth 48h: P. falciparum growth inhibition at 48 hours (one generation) | P. falciparum luciferase growth in erythrocytes, 48 h | Potency, µM (highest dose often 28.7 µM), hits mostly inhibitors | hit rate 5.9% among 310,000
#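 Luciferase-expressing parasites in RBCs, 2% Hct / 0.1% parasitemia final; RPMI 1640 + 0.5% Albumax; 37 C, 5% CO2, one generation; luminescence read-out, lower signal = inhibition.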
# AmpC inh detg: inhibitors of E. coli AmpC beta-lactamase with detergent. AID 485294. AmpC hydrolysis of nitrocefin, absorbance 480 nm, 0.01% Triton. Potency, µM (titrated, usually from 114 µM), hits mostly inhibitors. hit rate 0.041% among 370,000. P00811; note: nearly all actives have a fitted effect of over 25% in size
#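 AmpC (5.3 nM in the dispensed reagent) in 20 mM phosphate pH 7.0 with 0.01% (detergent screen) or 0.0001% Triton X-100 was preincubated with compounds for 15 min at room temperature. Nitrocefin was then added from an 800 uM solution, and hydrolysis was followed at 480 nm.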
# Hits are given with their value; - = inactive; ? = inconclusive; . = not tested or not shown; [ ] = dose if it differs, or a comment. Only some compounds are listed: those with a hit (about 12% of all), similar ones and a draw of the others. Unless noted, calls come from the whole dose curve; as a rule, active = well fitted curve in the direction sought with a large enough effect; inconclusive = small, poorly fitted or top-dose-only effect, or another doubt; inactive = no such curve, though single readings can be large; an effect the other way counts as inactive or inconclusive.
SMILES,AmpC no deterg,SARS PLP yeast,Pf growth 96h,Sm TGR inh,Pf growth 48h,AmpC inh detg
COCCN1CCN(c2cc(-c3ccccc3)nc3cc(-c4cccc(F)c4)nn23)CC1,-,-,?,-,12µM,-
COc1ccc2c(C)c(CC(=O)NCCc3ccccc3)c(=O)oc2c1OC,.,.,.,-,.,-
O=C(NCCCN1CCOCC1)Nc1ccc(Cc2ccc(NC(=O)NCCCN3CCOCC3)cc2)cc1,-,-,1.65µM,-,2.62µM,-
Cc1cccc(Cn2c(SCc3ccc(C(=O)NCc4cccs4)cc3)nc3cccnc32)c1,.,.,.,-,.,-
C/C(=N\NC(=O)c1nn(C)c(C)c1Br)c1cccc(NC(=O)c2ccoc2C)c1,31.6µM,-,?,-,-,?
O=C(CC(Nc1ccc(Cl)cc1Cl)C(=O)O)c1ccccc1 (configuration not stated),-,-,-,3.2µM,-,-
O=C(NC(=S)NCC1CCCO1)c1ccc([N+](=O)[O-])cc1 (configuration not stated),-,-,0.59µM,-,-,-
CC(C)NC(=O)c1cc2n(n1)C(C(F)(F)F)CC(c1ccco1)N2 (configuration not stated),-,-,-,-,?,?
COc1cccc(-c2nn(-c3ccc(F)cc3)cc2C(=O)NCC2CCCO2)c1 (configuration not stated),-,-,-,-,-,-
CC(C)c1ccc(OCC(=O)Nc2cccc(C(=O)Nc3ccccc3C(=O)O)c2)cc1,-,-,9.3µM,-,?,-
CC(C)N=C(NS(=O)(=O)c1cccs1)c1ccccc1,-,-,13µM,-,-,-
CCCc1cc(C(=O)Nc2ccccc2SC)no1,39.8µM,-,?,-,-,-
CCC(C)(C)NC(=O)CN(Cc1ccc(F)cc1)C(=O)CCC(=O)Nc1ccccn1,-,-,-,-,-,-
CC(CNC(=O)C1CCN(Cc2cc3ccccc3n2Cc2ccccc2)CC1)c1ccccc1 (configuration not stated),.,.,.,-,.,-
CN(C)c1cc[n+](CC(=O)Nc2c(Cl)cc(Cl)cc2Cl)cc1,-,-,-,39.8µM,-,-
Cc1ccc(NC(=O)CSc2n[nH]c(-c3ccc(F)cc3)n2)cc1F,.,.,.,-,.,-
O=C1CCCC(=O)N1c1ccc(F)cc1,-,-,-,-,-,-
COC(=O)C1=C(c2ccc3ccccc3c2)C[C@@H]2CC[C@H]1N2C(=O)NCCCOC(C)C,-,-,?,-,?,-
Clc1ccc(CN2C3=NCCCN3c3ccccc32)c(Cl)c1,-,-,1.04µM,-,?,-
N#CC(C#N)=Cc1ccc(N2CCOCC2)cc1,-,-,-,3.2µM,-,-
CC(C)(C)OC(=O)N1CCC(c2c(C(=O)NCC3CCN(C4CCCC4)C3)cnn2-c2ccccc2)CC1 (configuration not stated),-,-,-,-,3.7µM,-
COc1ccccc1C(=O)Nc1cc2c(cc1N1CCCCC1)n(C)c(=O)n2C,.,.,.,-,.,-
CCOC(=O)c1nnn(-c2nonc2N)c1-c1ccc(Br)cc1,-,-,-,-,?,-
Cc1cc(C(F)F)nn1CC(=O)NC1C(=O)N2C(C(=O)O)=C(CSc3nnnn3C)CSC12 (configuration not stated),-,-,-,14.1µM,-,-
CCCCn1c(N)c(N(CCOC)C(=O)CSCc2c(C)noc2C)c(=O)[nH]c1=O,-,-,-,79.4µM,?,-
SMILES,AmpC no deterg,SARS PLP yeast,Pf growth 96h,Sm TGR inh,Pf growth 48h,AmpC inh detg
O=C1C=CC(=O)N1c1ccc(OC(F)F)cc1,-,-,9.3µM,0.35µM,-,?
CN1CCc2c(sc3nc(NCCO)n(-c4cccc(Cl)c4)c(=O)c23)C1,-,-,4.7µM,-,.,-
CCOc1ccc(NC(=O)[C@@H](c2ccccc2)N2Cc3ccccc3C2=O)cc1,.,.,.,-,.,-
O=S(=O)(CC(CN1CCCCC1)N1CCCCC1)c1ccc2ccccc2c1 (configuration not stated),-,-,-,-,-,-
CN(C)C(=O)COc1ccc(S(=O)(=O)c2ccc(OCC(=O)N(C)C)cc2)cc1,-,-,-,79µM,?,-
O=C(COc1cccnc1[N+](=O)[O-])NCCc1ccccc1,-,-,-,-,-,-
COc1ccc(CNc2nc3c(c(=O)n(Cc4ccc(Cl)cc4)c(=O)n3C)n2C)cc1,-,-,?,-,2.6µM,-
CCc1nc2ccccc2c(C(=O)O)c1C,-,-,.,-,-,-
O=C(Cc1ccc(Cl)cc1)NCC(c1cccs1)S(=O)(=O)c1ccc(F)cc1 (configuration not stated),.,.,.,-,.,-
Cc1cccc(NC(=O)Nc2cccs2)c1C,.,.,.,-,.,-
CCOc1cc(CO)cc(Br)c1OCC(=O)Nc1ccccc1C,-,-,-,-,-,-
COc1ccccc1-c1c(-c2ccc(O)cc2O)n[nH]c1C(F)(F)F,-,-,13.1µM,-,?,-
COc1cc(Cl)c(CN2CCC(CCC(=O)NC3CC3)CC2)cc1OC,-,-,?,-,-,-
CC(C)(C)c1ccc(CN2C3=NCCCN3c3ccccc32)cc1,-,-,-,-,3.7µM,-
Cc1nnc(SCC(=O)Nc2cc(C(F)(F)F)ccc2N2CCOCC2)o1,-,-,.,-,-,?
O=C(CNC(=O)c1cccs1)N/N=C/c1cccc(Cl)c1,-,-,?,-,-,-
CCOc1ccc(NC(=O)Cn2cc(C(=O)CC)c3ccccc32)cc1,-,-,-,-,-[0.00184 µM],-
Cc1cccc(CCNc2ncnc3onc(-c4ccc(Cl)cc4)c23)c1,.,.,.,-,.,-
COc1cccc(NC(=O)N2CCC(NC(=O)C(Cc3ccccc3OC)NC(C)=O)CC2)c1 (configuration not stated),-,-,?,-,-,-
Cc1ccc(Nc2nc(C(=O)N3CCC(C(=O)NCCN4CCOCC4)CC3)cs2)cc1,-,-,4.7µM,-,?,-
OC(COCc1ccc(Cl)cc1)CN1CC=C(c2ccccc2)CC1 (configuration not stated),-,-,3.3µM,-,9.3µM,-
CCCCCCCCCCCCCCCC[n+]1cccc2ccccc21,-,-,?,?,0.828µM,-
Cc1ccc(NC(=O)c2ccc(N(Cc3ccccc3)S(C)(=O)=O)cc2)cc1,.,.,.,-,.,-
CCOc1ccccc1-n1c(=S)sc2c(=O)n(-c3ccccc3)c(=S)[nH]c21,-,-,?,-,-,?

# Bioassay records as filed in PubChem.
